# Laboratory results published in PubChem BioAssay AID504914 (The Scripps Research Institute Molecular Screening Center, 2011).
# Some of the results follow. A number with no mark means an inactive call. No rule for the calls is given here.
# Target: 5-hydroxytryptamine receptor 5A (Homo sapiens) (UniProt P47898)
# Assay: HTR5A inverse agonists, counter-screen for OPRM1-OPRD1 inverse agonist project, cell-based, luminescence (AID 504914);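 also: 0% = cells with DMSO and 100% = no-cell wells with DMSO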
# Details: HTR5A-expressing cells, inverse agonism, at 9.3 µM, active compounds read high
# Sequence of 5-hydroxytryptamine receptor 5A (Homo sapiens) (P47898 whole entry, looked up): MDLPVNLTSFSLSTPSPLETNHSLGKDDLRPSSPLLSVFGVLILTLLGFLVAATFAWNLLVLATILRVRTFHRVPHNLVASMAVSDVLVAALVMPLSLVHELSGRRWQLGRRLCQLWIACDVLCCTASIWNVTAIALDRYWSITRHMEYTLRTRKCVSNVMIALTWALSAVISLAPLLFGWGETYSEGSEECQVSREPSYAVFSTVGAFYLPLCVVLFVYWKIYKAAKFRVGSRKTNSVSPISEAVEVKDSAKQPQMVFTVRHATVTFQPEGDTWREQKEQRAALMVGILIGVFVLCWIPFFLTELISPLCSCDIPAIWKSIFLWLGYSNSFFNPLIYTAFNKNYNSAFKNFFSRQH
row,Structure (SMILES),inhibition [%]
1,CCOC(=O)c1c(N)n(Cc2ccccc2)c2nc3ccccc3nc12,18
2,CCOC(=O)c1c(N)n(CCN2CCOCC2)c2nc3ccccc3nc12,-10.8
3,CC1=CC(=Cc2sc3ccccc3[n+]2C)C=C(C)O1,-18.3
